Experiment: Pseudomonas biofilm growth suppression – PAO1 strain, BacTiter-Glo luminescence, LB-PBS, primary screen (AID 1144)
Conditions: P. aeruginosa PAO1 biofilm, 12 h, higher = more signal; call rule not given here

z-score, inactive:
CCOC(=O)C1=CC[C@@H](c2ccc(OC)cc2)N(S(=O)(=O)c2ccc(C)cc2)[C@H]1c1ccc(C)cc1 0.12
CCOC(=O)C[C@H]1[C@H](OC(=O)Cc2ccc3c(c2)OCO3)[C@@H](NC(=O)c2ccc3ccccc3n2)c2cc(OCCCO)ccc2N1C(=O)Cc1ccc(OC)cc1 -0.885
CC(C)(C)N1CC=CC23O[C@@H]4C=CCOC(=O)[C@@H]4[C@H]2C(=O)N(CCO)[C@@H]3C1=O (stereo not given in full) 1.7
CCOC(=O)C1=CC[C@@H](c2ccc(OC)cc2)N(S(=O)(=O)c2ccc(C)cc2)[C@H]1CC -0.785
COc1ccc(NN2C(C(O)c3ccc(I)cc3)C=CC3C(=O)N(C4CCCCC4)C(=O)C32)cc1 (stereo not given) -2.03
C=CCOC(=O)[C@H]1[C@@H]2C(=O)O[C@@H](c3ccccc3)[C@@H](c3ccccc3)N2[C@@H](c2ccc(OCCOC(=O)[C@@H]3C[C@@H]4C(=O)N[C@@H](CCCC[N+](C)(C)C)C(=O)N4[C@@H]3c3ccc(O)cc3)cc2)[C@]12C(=O)Nc1ccc(I)cc12 0.201
Cc1ccc(S[C@]2(C(=O)NCc3ccccc3)CC(=O)N(Cc3ccccc3C(F)(F)F)[C@@H]2c2ccc(CO)cc2)cc1 -0.937
CC(C)=CCCC(C)=CC(O)C1C=CC2C(=O)NC(=O)C2N1Nc1ccccn1 (stereo not given) -0.564
O=C1O[C@H](c2ccccc2)[C@H](c2ccccc2)N2[C@H]1[C@@H](C(=O)O)[C@]1(C(=O)Nc3ccc(C#CCCO)cc31)[C@H]2c1ccc(OCCO)cc1 0.982
C=CCN1C(=O)[C@@]2(O[C@@H](CCn3cc([C@H](O)c4ccccc4)nn3)[C@H]([Si](C)(C)c3ccc(OC)cc3)[C@H]2C)c2cc(N3C(=O)c4cccc5cccc3c45)ccc21 -0.119
NC(=O)NCC#Cc1ccc2c(c1)[C@]1(C(=O)N2)[C@H](c2ccc(OCCO)cc2)N2[C@H](c3ccccc3)[C@H](c3ccccc3)OC(=O)[C@H]2[C@@H]1C(=O)O -0.626
CO[C@H]1O[C@H](CO)[C@@H](OC(=O)Nc2ccc3c(c2)OCO3)[C@H](OC(=O)Nc2ccccc2-c2ccccc2)[C@H]1OC(=O)Nc1ccccc1-c1ccccc1 -0.378
CC1CC/C=C\[C@H]2OC34C=CCN(c5ccc6ccccc6c5)C(=O)[C@H]3N(C(C)CO)C(=O)[C@@H]4C2C(=O)O1 (stereo not given in full) 0.282
COC(=O)[C@@]1(Cc2ccc(OC)cc2)[C@H]2c3cc(C(=O)N4CCCC4)n(Cc4ccc(C(F)(F)F)nc4)c3C[C@H]2CN1C(=O)c1ccccc1 0.361
Cc1ccc(C(C)CC(O)C2C=CC3C(=O)N(C)C(=O)C3N2Nc2ccccc2)o1 (stereo not given) -0.368
C=CC[C@@]1(C(=O)N(C)C)N=C(c2ccc(OCCCO)cc2)O[C@@H]1c1ccccc1CN=[N+]=[N-] 1.1
COC(=O)[C@@]1(Cc2ccccc2)[C@H]2c3cc(C(=O)N4CCCC4)n(Cc4ccc(OC)c(OC)c4)c3C[C@H]2CN1C(=O)c1ccccc1 0.388
N#Cc1ccc(NN2C(C(O)C3CC=CCC3)C=CC3C(=O)N(c4ccccc4)C(=O)C32)cc1 (stereo not given) -1.34
C=C(C)[C@@H]1CC=C(C(O)C2C=CC3C(=O)N(c4ccccc4)C(=O)C3N2Nc2ccc([N+](=O)[O-])cc2)CC1 (stereo not given in full) -1.4
COc1ccc([Si](C)(C)[C@H]2[C@H](CCO)O[C@@]3(C(=O)N(Cc4cccc(N(C=O)c5ccccc5)c4)c4ccccc43)[C@@H]2C)cc1 -0.914
CCCCC(O)C1C=CC2C(=O)N(c3ccccc3)C(=O)C2N1Nc1ccc([N+](=O)[O-])cc1 (stereo not given) -2.08
COc1ccc([Si](C)(C)[C@@H]2[C@@H](CC(=O)N3CCC[C@H]3CO)O[C@]3(C(=O)N(Cc4ccc(N5CCOC5=O)cc4)c4ccccc43)[C@H]2C)cc1 -0.0278
CC(C)NC(=O)[C@@H]1c2ccccc2C(=O)N(Cc2ccccc2C(F)(F)F)[C@H]1c1ccc(CO)cc1 -0.949
CCCCCC1=C2CNC(Cc3ccccc3)(C(=O)OC)C=C2C(C)C1=O (stereo not given) 0.949
CN(C)c1ccc(C(O)C2C=CC3C(=O)N(Cc4ccccc4)C(=O)C3N2n2cnnc2)cc1 (stereo not given) -1.85
O=C(NCC(O)CO)[C@@]1(CCS(=O)(=O)c2ccccc2)N=C(c2ccc(OCCCO)cc2)O[C@H]1c1ccccc1 (stereo not given in full) -0.513
COCCCNC(=O)[C@@H]1c2ccccc2C(=O)N(Cc2ccc(OC(F)(F)F)cc2)[C@H]1c1ccc(CO)cc1 0.0789
Cc1ccc(F)cc1S(=O)(=O)N[C@H]1CCN(Cc2ccc(OC(C)C)cc2)C1 0.434
CC1CC/C=C\[C@H]2OC34C=CCN(c5ccc(Cl)cc5)C(=O)[C@H]3N(CCCCCCO)C(=O)[C@]4(C)C2C(=O)O1 (stereo not given in full) 0.306
O=C1C2C=CC(C(O)c3c(F)cccc3Cl)N(Nc3ccc([N+](=O)[O-])cc3)C2C(=O)N1c1ccccc1 (stereo not given) -1.44
[N-]=[N+]=Nc1ccccc1[C@@H]1OC(c2ccc(OCCCO)cc2)=N[C@]1(CCS(=O)(=O)c1ccccc1)C(=O)NCC(O)CO (stereo not given in full) -0.27
C=CC[C@@]1(C(=O)OC)N=C(c2ccc(OCCCO)cc2)O[C@@H]1c1ccccc1N=[N+]=[N-] -1.57
COC(=O)[C@@]1(Cc2ccc(OC)cc2)[C@H]2c3cc(C(=O)N4CCCC4)n(CCn4cc([N+](=O)[O-])nc4C)c3C[C@H]2CN1C(=O)c1ccccc1 -0.245
CN1C(=O)C2C(C3CC3)C=C3CN(Cc4cccc(Cl)c4)[C@@H]([C@@H](O)Cc4ccccc4)C3C2C1=O (stereo not given in full) -0.0257
COc1ccccc1CN1C(=O)c2ccccc2[C@](Cc2ccccc2I)(C(=O)NCC(C)C)[C@@H]1c1ccc(CO)cc1 0.584

Reference: PubChem BioAssay
